Shown are actives, neighbours in structure and some others; about 3.9% of the full set was active somewhere.
PLK1 PBD block: blocks phosphopeptide binding to human PLK1 polo-box domain. P53350. Plk1 PBD binding of FITC phosphopeptide, fluorescence polarization. Potency, µM, for the others: max response, negative = inhibition, actives largely listed as inhibitors. hit rate 2.8% among 360,000; note: series mostly up to about 57 µM; % is set by controls: 0 for no effect and ±100 for the full control effect; nearly all actives have a fitted effect of over 65% in size
Target sequence (P53350 whole entry, looked up, the tested form may be a part): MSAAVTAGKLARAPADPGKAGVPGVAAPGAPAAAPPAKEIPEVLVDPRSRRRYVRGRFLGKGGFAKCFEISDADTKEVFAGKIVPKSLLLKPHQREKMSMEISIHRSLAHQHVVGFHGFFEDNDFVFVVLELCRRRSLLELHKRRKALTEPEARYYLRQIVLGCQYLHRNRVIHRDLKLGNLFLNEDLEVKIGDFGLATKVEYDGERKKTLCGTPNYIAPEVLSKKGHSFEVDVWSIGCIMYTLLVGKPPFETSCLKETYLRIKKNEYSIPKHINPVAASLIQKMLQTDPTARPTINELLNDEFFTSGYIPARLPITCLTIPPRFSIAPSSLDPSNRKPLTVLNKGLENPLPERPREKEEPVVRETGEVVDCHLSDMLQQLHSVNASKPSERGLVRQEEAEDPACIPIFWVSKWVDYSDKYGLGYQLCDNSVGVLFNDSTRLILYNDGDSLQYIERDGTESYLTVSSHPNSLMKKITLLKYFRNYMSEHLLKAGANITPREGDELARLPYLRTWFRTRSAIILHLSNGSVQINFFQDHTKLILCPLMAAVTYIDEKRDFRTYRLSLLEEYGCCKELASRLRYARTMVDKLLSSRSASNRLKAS
VDR inh: blocks the human vitamin D receptor; P11473; AID 504847; VDR-SRC2-3 peptide fluorescence polarization, 2 h; Potency, µM, without a hit: max response, negative = inhibition, actives largely listed as inhibitors; hit rate 0.93% among 400,000; note: % is set by controls: 0 for no effect and ±100 for the full control effect
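After 23 nl compound addition and a short centrifugation, plates sat for 2 hours at ambient temperature; polarization of fluorescence then indicated loss of VDR binding to peptide SRC2-3.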
BRCA1 expr act: BRCA1 expression activation; MCF7-BRCA1-FFLuc reporter, luminescence, 48 h; response scale: scaled: vehicle 0%, 10 µM genistein 100%; Potency, µM (doses to about 46.1 µM), inactives show at the top dose activation, actives largely listed as activators; hit rate 1.1% among 380,000; AID 624202; note: nearly all actives have a fitted effect of over 80% in size
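MCF7-BRCA1-FFLuc, 2000 cells/well; 2 h attach, 37 °C/5% CO2; compound 48 h; luciferase substrate 15 min; luminescence end-point. Norm. to genistein 10 microM max activation and DMSO; concentration-response curves fitted.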
Tb PFK inh: T. brucei PFK enzyme inhibition | Potency, µM (highest dose often 57.5 µM), without a hit: top-dose activity, negative = inhibition, hits mostly inhibitors | hit rate 0.17% among 330,000 | O15648 | T. brucei PFK, ADP-Glo luminescence;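 note: 0% = uninhibited 1x PFK enzyme wells and -100% = no-enzyme wells; nearly all actives have a fitted effect of over 60% in size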
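Compounds were pin-transferred as a titration series up to 57 uM into substrate buffer (0.5 mM F6P, 0.1 mM ATP, pH 8.0), then 1.25 nM PFK was added and reactions ran 45 min before ADP-Glo detection.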
Active calls of the source: *. Calls come from the whole dose curve; as a rule, active = well fitted curve in the direction sought with a large enough effect; inconclusive = small, poorly fitted or top-dose-only effect, or another doubt; inactive = no such curve, though single readings can be large; an effect the other way counts as inactive or inconclusive. Potency is the fitted concentration of half-maximal effect.

Cc1cc(C)cc(-c2cc3c(c(-c4c(O)c(-c5cc(C)cc(C)c5)cc5c4CCCC5)c2O)CCCC3)c1 was read as VDR inh 9.5%.
`BrC(=C\c1ccccc1)/C=N/N1CCN(c2ccccc2)CC1` gave PLK1 PBD block -25.6%, VDR inh 79.4µM*, BRCA1 expr act 103.8% and Tb PFK inh -1.4%.
Screening CC(C)(C)NC(=O)c1ccc2nc(CCc3ccccc3)oc2c1 returned VDR inh 1.1%.
`CC(C)CSc1ccccc1NC(=O)c1sc2nc(-c3ccncc3)ccc2c1N` gave VDR inh -9.0% and BRCA1 expr act -24.4%.
CCOc1ccc(Cl)cc1CNc1nnnn1C was read as PLK1 PBD block -28.6%, VDR inh -4.3%, BRCA1 expr act -6.9% and Tb PFK inh 0.4%.
Cc1ccc(S(=O)(=O)Nc2c(C(=O)O)[nH]c3ccccc23)c(C)c1 was read as PLK1 PBD block 26.7µM*, VDR inh -22.1%, BRCA1 expr act -24.8% and Tb PFK inh 1.4%.
`COc1cc(/C=C2\C(=O)N(c3ccc(NC(C)=O)cc3)N=C2c2ccccc2)ccc1O` gave PLK1 PBD block 23.8µM*, VDR inh inconclusive, BRCA1 expr act -13.0% and Tb PFK inh 1.4%.
COc1cccc(NC(=O)C2(C)CCN2C(=O)CC2CCCC2)c1 (stereo not given) was read as PLK1 PBD block -9.0% and BRCA1 expr act 18.0%.
CCOc1ccc(-n2c(C)cc(C(=O)CCl)c2C)cc1 was read as PLK1 PBD block inconclusive, VDR inh 50.1µM*, BRCA1 expr act -67.1% and Tb PFK inh 2.6%.
COc1ccc(-c2cc(OC(=O)c3ccccc3Cl)c3c(C)oc(C)c3c(=O)c2)cc1OC was read as VDR inh 8.7%.
`CC1=C(/C=C/C(C)=C/C=C/C(C)=C/C=C/C=C(C)/C=C/C=C(C)/C=C/C(=O)[C@]2(C)CC(O)CC2(C)C)C(C)(C)CC(O)C1` (stereo not given in full) gave VDR inh 2.0%.
For COCCNC(=S)Nc1ccc(N2CCOCC2)c(S(=O)(=O)Nc2ccc(Cl)cc2)c1 the results were PLK1 PBD block 2.38µM* and BRCA1 expr act -27.1%.
`O=[N+]([O-])c1ccc(O)c2cccnc12` gave PLK1 PBD block -2.4%, VDR inh 6.0%, BRCA1 expr act -4.4% and Tb PFK inh -0.6%.
CCC(CC)c1nnc(NC(=O)c2ccc3c(c2)OCO3)s1 was read as PLK1 PBD block 26.7µM*, VDR inh 79.4µM*, BRCA1 expr act inconclusive and Tb PFK inh inconclusive.
For Cn1nnnc1SCC1=C(C(=O)O)N2C(=O)[C@@H](NC(=O)[C@H](O)c3ccccc3)[C@H]2SC1 the results were PLK1 PBD block 13.4µM*, VDR inh -25.0%, BRCA1 expr act 5.9% and Tb PFK inh 2.9%.
For O=C(O)C(Oc1ccc2cc(-c3ccc(Cl)cc3)c(=O)oc2c1)c1ccccc1 (stereo not given) the results were PLK1 PBD block 42.3µM*, VDR inh -17.3%, BRCA1 expr act 0.0% and Tb PFK inh -2.3%.
For Nc1ccc(C(=O)OCC(=O)N2CCOCC2)cc1[N+](=O)[O-] the results were PLK1 PBD block -11.3%, VDR inh 1.8%, BRCA1 expr act 11.2µM* and Tb PFK inh 8.8%.
COc1cc(/C=C2/C(=N)N3C(=NC2=O)SN=C3S(C)(=O)=O)ccc1OC(=O)c1ccco1 was read as PLK1 PBD block inconclusive, VDR inh inconclusive, BRCA1 expr act 8.0% and Tb PFK inh 0.1%.
`CCOC(=O)c1c(NC(=O)/C=C\C(=O)O)sc(C)c1-c1ccccc1` gave PLK1 PBD block 21.2µM*, VDR inh -26.4%, BRCA1 expr act -98.4% and Tb PFK inh 2.2%.
Screening COC(=O)c1cnc(NCc2ccc(F)cc2)c2ccccc12 returned VDR inh 4.8%.
`COc1ccc(/C=C\C(=O)CC(O)(c2ccccc2)C(F)(F)F)cc1` (stereo not given) gave PLK1 PBD block -9.4%, VDR inh 50.1µM*, BRCA1 expr act -8.0% and Tb PFK inh 1.7%.
For NS(=O)(=O)c1ccc(NC(=O)CCn2c(=O)oc3ccccc32)cc1 the results were VDR inh -7.7% and BRCA1 expr act 10.5%.
For COC(=O)c1ccccc1N=C(SC)N(C)C the results were PLK1 PBD block 29.9µM*, VDR inh inconclusive, BRCA1 expr act -15.1% and Tb PFK inh -5.4%.
Screening CN1CCN(C(=O)C2Cc3c(-c4ccc5c(c4)OCO5)ccnc3O2)CC1 (stereo not given) returned PLK1 PBD block -8.5% and BRCA1 expr act 23.4%.
Screening COC(=O)c1ccccc1NS(=O)(=O)c1ccc(F)cc1 returned PLK1 PBD block -0.6%, VDR inh 1.1%, BRCA1 expr act 2.7% and Tb PFK inh -0.7%.
Screening COCCNC(=S)NN(c1ccccc1)c1ccccc1 returned PLK1 PBD block 26.7µM*, VDR inh -12.9%, BRCA1 expr act -3.6% and Tb PFK inh -9.7%.
Screening CCN(CC)c1ccc(NC(=O)CSc2nnc3nc(C)cc(C)n23)cc1 returned PLK1 PBD block 16.8µM*, VDR inh -10.1%, BRCA1 expr act 6.7% and Tb PFK inh -0.4%.
`O=c1c2sccc2nc(SCc2cc(=O)n3cc(Br)ccc3n2)n1Cc1ccccn1` gave PLK1 PBD block -9.0%, VDR inh -1.0%, BRCA1 expr act 6.31µM* and Tb PFK inh -14.8%.
`COc1cccc(-c2ccc3ncnc(NCCNC(C)=O)c3c2)c1` gave VDR inh -8.0%.
`CCC(C)NC(=O)C1(N2C(=O)c3ccccc3C2=O)CCCC1` (stereo not given) gave PLK1 PBD block 6.9%, VDR inh 5.6% and BRCA1 expr act -4.5%.
Screening Cc1cccc(N2CCN(S(=O)(=O)c3ccc4oc(=O)c5ncn(C)c5c4c3)CC2)c1C returned VDR inh 17.3%.
`COc1ccc(S(=O)(=O)c2c(O)c3ccc(C(=O)Nc4ccc(F)cc4F)cc3[nH]c2=O)cc1` gave PLK1 PBD block -20.3%, VDR inh -3.8%, BRCA1 expr act 0.0% and Tb PFK inh 6.0%.
For O=[N+]([O-])c1c(NCCCO)cc(N2CCCCCC2)c2nonc12 the results were PLK1 PBD block -4.8%, VDR inh -9.6%, BRCA1 expr act -26.3% and Tb PFK inh 8.3%.
`O=C(c1ccco1)N1CCn2c1nc1ccccc12` gave PLK1 PBD block -5.9%, VDR inh 3.5%, BRCA1 expr act 7.08µM* and Tb PFK inh -6.9%.
CC(C)C(=O)N1CCCC1(C)C(=O)Nc1ccc2c(c1)OCO2 (stereo not given) was read as PLK1 PBD block -12.4% and BRCA1 expr act 2.8%.
Screening CCOC(=O)C(=O)NCC(c1cccnc1)N1CCN(c2ccccc2)CC1 (stereo not given) returned VDR inh 5.9%.
For COc1cc(/C=C2/C(=N)N3OC(C)=CC3=NC2=O)ccc1OCCOc1ccc(C)cc1 the results were PLK1 PBD block -3.1%, VDR inh -21.0%, BRCA1 expr act 3.5% and Tb PFK inh 1.0%.
For COc1ccc(S(=O)(=O)N2CCCCC2)cc1NC(=O)CN(Cc1ccco1)Cc1ccco1 the results were PLK1 PBD block -1.9%, VDR inh 3.7%, BRCA1 expr act -30.8% and Tb PFK inh -0.4%.

Source: PubChem (National Center for Advancing Translational Sciences (NCATS))
